In PubChem BioAssay AID1159580 (chemical genetic matrix, 2015):
Several values for one entry are separate records, joined by “and”; a condition that tells them apart may be missing. Equal values may be shown once. Screen size: about 5,500 compounds; about 2,000 (36%) were called active. Roughly 18% stayed inconclusive and do not appear here. Rule as the data show it: active = normalized growth mostly below about 0.91 (no sharp cut-off); inconclusive = no clear call, values can overlap the other calls; inactive = mostly above about 0.92. The list shows a part of the results.

Assay: chemical genetic growth profiling, strain panel (AID 1159580);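 also: tested at 20 µM; growth read once vehicle control cultures reached saturation at 30 °C; 1 = growth at the plate median or of vehicle wells; lower values mean less growth of the strain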
Conditions: S. cerevisiae deletion strains, growth OD

Measured: normalized growth

COc1cc2c3cc1Oc1cc(ccc1O)C[C@@H]1c4c(cc(OC)c(O)c4Oc4ccc(cc4)C[C@@H]3N(C)CC2)CC[N+]1(C)C
inactive: locus YAL021C, strain ccr4, active compounds read low 1 | locus YAL026C, strain drs2, active compounds read low 0.976 | locus YAL030W, strain snc1, active compounds read low 1.01 | locus YBL061C, strain skt5, active compounds read low 1 | locus YBR009C, strain hhf1, active compounds read low 0.943 | locus YBR021W, strain FUR4, active compounds read low 0.998 | locus YBR023C, strain chs3, active compounds read low 0.997 | locus YBR171W, strain sec66, active compounds read low 1.01 | locus YBR229C, strain ROT2, active compounds read low 1 | locus YBR231C, strain swc5, active compounds read low 1.02 | locus YBR279W, strain paf1, active compounds read low 0.991 | locus YCL011C, strain gbp2, active compounds read low 0.954 | locus YCL016C, strain dcc1, active compounds read low 0.939 | locus YCL029C, strain bik1, active compounds read low 0.999 | locus YCL069W, strain vba3, active compounds read low 0.998 | locus YCR088W, strain abp1, active compounds read low 0.997 | locus YDL005C, strain med2, active compounds read low 1 | locus YDL035C, strain GPR1, active compounds read low 1 | locus YDL040C, strain nat1, active compounds read low 1.01 | locus YDL074C, strain BRE1, active compounds read low 1.02 | locus YDL101C, strain DUN1, active compounds read low 1.02 | locus YDL185W, strain tfp1, active compounds read low 1.01 | locus YDL192W, strain arf1, active compounds read low 0.998 | locus YDR001C, strain nth1, active compounds read low 0.972 | locus YDR069C, strain doa4, active compounds read low 1.02 | locus YDR101C, strain arx1, active compounds read low 1 | locus YDR137W, strain rgp1, active compounds read low 1 | locus YDR159W, strain sac3, active compounds read low 0.927 | locus YDR162C, strain NBP2, active compounds read low 1.03 | locus YDR195W, strain ref2 1.01 | locus YDR297W, strain sur2, active compounds read low 1 | locus YDR318W, strain mcm21, active compounds read low 0.994 | locus YDR334W, strain swr1, active compounds read low 0.979 | locus YDR335W, strain msn5, active compounds read low 0.995 | locus YDR388W, active compounds read low 1 | locus YDR392W, strain spt3, active compounds read low 0.769 | locus YDR502C, strain sam2, active compounds read low 1 | locus YEL003W, strain gim4, active compounds read low 1 | locus YEL037C, strain rad23, active compounds read low 0.999 | locus YEL061C, strain CIN8 (second series), active compounds read low 0.967 | locus YEL061C, strain CIN8, active compounds read low 1.01 | locus YER015W, strain faa2, active compounds read low 0.996 | locus YER016W, strain bim1, active compounds read low 0.988 | locus YER110C, active compounds read low 1.01 | locus YER111C, strain swi4, active compounds read low 0.994 | locus YER155C, strain BEM2 (second series), active compounds read low 1.05 | locus YER155C, strain BEM2, active compounds read low 1.02 | locus YER167W, strain BCK2, active compounds read low 1.01 | locus YFR010W, strain ubp6, active compounds read low 0.989 | locus YGL078C, strain dbp3, active compounds read low 0.993 | locus YGL086W, strain mad1, active compounds read low 1.03 | locus YGL167C, strain pmr1, active compounds read low 1 | locus YGL173C, strain kem1, active compounds read low 1 | locus YGL227W, strain vid30, active compounds read low 0.981 | locus YGL240W, strain doc1, active compounds read low 1.02 | locus YGL248W, strain PDE1, active compounds read low 1.02 | locus YGL253W, strain hxk2, active compounds read low 0.978 | locus YGR135W, strain pre9, active compounds read low 0.989 | locus YGR252W, strain gcn5, active compounds read low 0.947 | locus YHR013C, strain ard1, active compounds read low 0.943 | locus YHR027C, strain rpn1, active compounds read low 0.988 | locus YHR030C, strain SLT2, active compounds read low 1 and 0.98 | locus YHR079C, strain IRE1 (second series), active compounds read low 1.01 | locus YHR079C, strain IRE1, active compounds read low 0.981 | locus YHR094C, strain hxt1, active compounds read low 0.996 | locus YHR129C, strain ARP1, active compounds read low 1.02 | locus YHR142W, strain chs7, active compounds read low 1 | locus YHR200W, strain rpn10, active compounds read low 0.993 | locus YIL066C, strain RNR3, active compounds read low 1.01 | locus YIL073C, strain SPO22, active compounds read low 1.07 | locus YIL125W, strain kgd1, active compounds read low 1.01 | locus YIR030C, strain dcg1, active compounds read low 0.997 | locus YJL092W, strain hpr5, active compounds read low 0.988 | locus YJL095W, strain BCK1 (second series), active compounds read low 1 | locus YJL095W, strain BCK1, active compounds read low 1.06 and 0.983 | locus YJL115W, strain asf1, active compounds read low 0.983 | locus YJL129C, strain trk1, active compounds read low 1 | locus YJL134W, strain LCB3, active compounds read low 1.01 | locus YJL154C, strain vps35, active compounds read low 0.992 | locus YJL164C, strain tpk1, active compounds read low 0.957 | locus YJL166W, strain qcr8, active compounds read low 1.04 | locus YJL168C, strain set2, active compounds read low 1.01 | locus YJL187C, strain SWE1 (second series), active compounds read low 1.04 | locus YJL187C, strain SWE1, active compounds read low 1.01 | locus YJR043C, strain POL32, active compounds read low 0.991 | locus YJR066W, strain TOR1, active compounds read low 0.969 | locus YJR075W, strain HOC1, active compounds read low 1.03
